Results published in PubChem BioAssay AID2107 (National Center for Advancing Translational Sciences (NCATS), 2009).
In all, about 240,000 compounds went through this assay and about 20 (0.008%) were called active. Another 1% or so got no clear call; they are omitted. The call rests on the fitted dose curve; in most records, active means well fitted inhibition curve with a large enough effect; inconclusive means small, poorly fitted or top-dose-only effect, or effect the other way; inactive means flat fitted curve, though single readings scatter. Not all results are given here.

Biological target: Alpha-galactosidase A (Homo sapiens) (UniProt P06280)
Sequence (P06280 32-429 limits assumed): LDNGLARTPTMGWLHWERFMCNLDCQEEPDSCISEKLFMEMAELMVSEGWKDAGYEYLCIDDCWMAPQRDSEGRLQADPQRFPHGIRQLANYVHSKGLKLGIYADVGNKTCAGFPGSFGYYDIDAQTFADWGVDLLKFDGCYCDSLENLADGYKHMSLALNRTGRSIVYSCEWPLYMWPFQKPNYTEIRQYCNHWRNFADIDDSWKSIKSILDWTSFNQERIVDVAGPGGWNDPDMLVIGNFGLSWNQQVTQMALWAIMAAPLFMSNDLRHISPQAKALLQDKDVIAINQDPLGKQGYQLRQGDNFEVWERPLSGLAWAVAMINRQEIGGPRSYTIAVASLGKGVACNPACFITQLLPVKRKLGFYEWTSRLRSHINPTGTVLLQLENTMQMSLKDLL
Test: qHTS Assay for Inhibitors and Activators of Human alpha-Galactosidase From Spleen Homogenate;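 further: 0% = enzyme with vehicle and -100% = no enzyme basal signal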
Conditions: 4MU-alpha-Gal fluorescence, 40 min; series mostly up to 80 µM; activity change, negative = inhibition: at the top concentration
Text: NIH Chemical Genomics Center [NCGC] NIH Molecular Libraries Probe Production Centers Network [MLPCN] MLPCN Grant: R03 MH084842-01 Assay Submitter (PI): Wei Zheng NCGC Assay Overview: Alpha-galactosidase is a homodimeric glycoprotein that hydrolyzes the terminal alpha-galactosyl moieties from glycolipids and glycoproteins. Deficiency of this enzyme results in Fabry Disease with progressive accumulation of globotriaosylceramide and other glycosphingolipids in vascular endothelial cells that causes renal failure, myocardial infarction and stroke, and premature death in patients. It has been reported that the improper folding and trafficking of alpha-galactosidase resulting from genetic mutations may account for a significant number of Fabry patients. […] We optimized this alpha-galactosidase assay in 1536-well plate format for identification of novel small molecule inhibitors or activators with structures other than the sugar analogs in order to develop new pharmacological chaperones. In particular, this assay is directed towards discovering compounds active in more natural setting, tissue homogenate, that may have been missed by screens of the purified enzyme under more stringent conditions.
NCGC Assay Protocol Summary: This is a fluorogenic enzyme assay with 4-methylumbelliferyl-alpha-D-galactopyranoside as the substrate and human spleen homogenate containing alpha-galactosidase as the enzyme preparation. Upon hydrolysis of this fluorogenic substrate, the resulting product, 4-methylumbelliferone (which excites at 365 nm and emits at 440 nm) can be detected by a fluorescence plate reader. Data were normalized to the controls for basal activity (without enzyme) and 100% activity (with enzyme). The AC50 values were determined from concentration-response data modeled with the standard Hill equation. Assay buffer: 50 mM citric acid (titrated with potassium phosphate to pH 5.0), 0.01% Tween-20 (pH 5.0 is an optimal condition for this enzyme assay) 1536-well assay protocol for the alpha-galactosidase from human spleen homogenate: (1) Add 2 ul/well spleen homogenate (1 ug) (2) Add 23 nL compounds in DMSO solution. The final titration was 0.5 nM to 58 uM. (3) Add 2 ul of substrate (1 mM final) (4) Incubate at 37C for 40 min (5) Add 2 ul stop solution (1M NaOH and 1M Glycine mixture, pH 10) (6) Detect the assay plate in a ViewLux plate reader (PerkinElmer) with Ex=365 nm and Em=440nm. Keywords: Alpha-galactosidase, Fabry Disease, pharmacological chaperone, chaperone therapy, high throughput screening, alpha- galactosidase inhibitor, MLSMR, MLSCN, NIH Roadmap, qHTS and NCGC

Activity change, negative = inhibition, inactive:
CSc1ccc(S(=O)(=O)Nc2cccc(F)c2)cc1 3.92%
COC(=O)c1ccc(C(NC(=O)OCc2ccccc2)/C(F)=C/[C@@H](C)C(=O)O)cc1 (stereo partly specified) -4.12%
Cc1ccc(-c2csc(N(Cc3ccco3)C(=O)c3cccs3)n2)cc1 2.51%
O=C(Nc1cc(C(=O)Nc2ccc(S(=O)(=O)O)cc2)cc(C(=O)Nc2ccc(S(=O)(=O)O)cc2)c1)Nc1cc(C(=O)Nc2ccc(S(=O)(=O)O)cc2)cc(C(=O)Nc2ccc(S(=O)(=O)O)cc2)c1 3.78%
Cc1ccccc1OCCC(=O)OCC(=O)NC(C)c1ccccc1 (stereo unspecified) 1.89%
CC[C@H](C)[C@H](NC(=O)[C@H](Cc1ccc(O)cc1)NC(=O)[C@@H](NC(=O)[C@H](CCCN=C(N)N)NC(=O)[C@@H](N)CC(=O)O)C(C)C)C(=O)N[C@@H](Cc1cnc[nH]1)C(=O)N1CCC[C@H]1C(=O)N[C@@H](Cc1ccccc1)C(=O)O -0.483%
CC(=O)Nc1ccc(S(=O)(=O)N2N=NC3C2C2CC4C3(CN(C(=O)OC(C)(C)C)S4(=O)=O)O2)cc1 (stereo unspecified) -1.71%
CSCCC(NC(=O)c1cc([N+](=O)[O-])cc([N+](=O)[O-])c1)c1nc2ccccc2[nH]1 (stereo unspecified) 18.7%
CCOc1c2ccc(C(=O)NC3CCCc4ccccc43)cc2nn1CC (stereo unspecified) 5.93%
Cc1cc(C)c(NC(=O)C[N+](C)(C)CC(O)COc2cccc3ccccc23)c(C)c1 (stereo unspecified) -14%
CCOC(=O)Cc1csc(SCc2cc(=O)oc3cc(O)ccc23)n1 9.37%
CC1(C)CC(=O)c2cnc3nc4ccccc4n3c2C1 7.68%
COCC1CCCN(Cc2cn[nH]c2-c2cc3ccccc3o2)C1 (stereo unspecified) -8.79%
Cc1cc(Cl)ccc1C(=O)C1CCCN(C(=O)CCN2CCCO2)C1 (stereo unspecified) -13%
CC(C)Cn1c(N)c(C(=O)COC(=O)CN2C(=O)C3CC=CCC3C2=O)c(=O)n(C)c1=O (stereo unspecified) 1.23%
O=C(NNc1ccccc1Cl)C(O)(c1cccc(C(F)(F)F)c1)c1cccc(C(F)(F)F)c1 -3.52%
O=C(NCc1ccccn1)[C@]1(C(F)(F)F)C[C@H](CCc2ccccc2)CCCO1 2.9%
Cc1cccc(C)c1N1CCN(S(=O)(=O)N2CCCCC2)CC1 5.18%
Cc1cccc2nc(CSc3nc4[nH]ncc4c(=O)n3-c3cccc(Cl)c3)cc(=O)n12 5.01%
N#Cc1ncc(C(F)(F)F)cc1Oc1cccnc1 -18%
CNC(=O)[C@]1(C(F)(F)F)C[C@H](CCc2ccccc2)CCCO1 -17.7%
COc1ccc(C[C@H](C(=O)O)N2C(=O)c3ccc(C(=O)O)cc3C2=O)cc1 -9.39%
Cc1ccccc1N(C(=O)Cc1cccs1)C(C(=O)NC1CCCCC1)c1cn(C)nc1C (stereo unspecified) -4.95%
C[C@@H]1O[C@@H](OC[C@H]2O[C@@H](Oc3cc(O)c4c(c3)O[C@H](c3ccc(O)c(O)c3)CC4=O)[C@H](O)[C@@H](O)[C@@H]2O)[C@H](O)[C@H](O)[C@H]1O 3.44%
CCOC(=O)C1CCN(c2c(Nc3cc(C)cc(C)c3)c(=O)c2=O)CC1 -0.907%
NC(=O)NC(=O)CSc1nc2cc([N+](=O)[O-])ccc2n1-c1cccc(C(F)(F)F)c1 -1.63%
C[C@H]1CCC[C@@]2(C)CCCC[C@]12O 2.2%
C=C1CCN(C(CC(C)C)C(=O)NCc2cc(OC)c(OC)c(OC)c2)S(=O)(=O)c2ccccc21 (stereo unspecified) -16.2%
COc1ccc(C2/C=C\CN(Cc3ccco3)C(C)C(=O)N2Cc2ccc(F)cc2)cc1 (stereo unspecified) 4.4%
COc1cc(C2OC(c3cc(OC)c(OC)c(OC)c3)C(C)C2C)cc(OC)c1OC (stereo unspecified) 5.9%
COc1ccc(CN(C(=O)CSc2nnc(-c3ccc(OC)c(OC)c3)o2)c2ccc(F)cc2)cc1 10%
C=CCC(C)(O)c1ccco1 (stereo unspecified) -6.7%
CCCCCNC(=O)c1cccnc1SCC(=O)Nc1ccccc1OC -4.08%
CC1(C)CC(N2CCN(C(c3ccccc3)c3ccccc3)CC2)=CC(=[N+]2CCCCC2)C1 3.27%
COc1ccccc1C(=O)N1CCN=C1SCc1cccnc1 0.71%
O=C(NCCCn1ccnc1)c1cc(-c2ccccc2)on1 -0.698%
C=C(C)C1CC=C(C)C(O)C1 (stereo unspecified)
C=CCN1c2ccccc2[C@]23C[C@@H](C(=O)OC)N(S(=O)(=O)c4ccc([N+](=O)[O-])cc4)C2=NC(C(=O)OC)=C(C(=O)OC)[C@H]13 -4.05% [at 17.5 µM]
[O-][n+]1onc2c1CCc1[nH]c(-c3ccccc3)nc1-2 1.23%
CC(=O)CC(c1ccccc1)C1C(=O)Oc2ccccc2C1=O (stereo unspecified) -10.1%
Cc1nn(C)c(C(=O)NNC(=S)NC2CCCCC2)c1Cl 2.34%
NCCCCC(N)C(=O)O (stereo unspecified) 2.41%
Cn1c(SCC(=O)N/N=C/c2ccc(O)c(O)c2)nc2ccccc21 3.66%
O=c1cc(-c2ccc(O)cc2)oc2c([C@@H]3O[C@H](CO)[C@@H](O)[C@H](O)[C@H]3O)c(O)cc(O)c12 -17.6%
CCN(CC)c1ccc(/C=N/NC(=O)c2cnccn2)c(O)c1 -14.2%
O=C(NCCCO)/C(=C\C=C\c1ccccc1)NC(=O)c1ccccc1Cl 1.56%
COc1ccc(/C=N/Nc2ncnc3sc4c(c23)CCCC4)cc1O 4.96%
COc1ccccc1C1C(C#N)=C(N)Oc2c1c(-c1ccccc1)nn2-c1ccccc1 (stereo unspecified) 6.59%
CC[C@H](C)[C@H](NC(=O)[C@@H](N)CCC(=O)O)C(=O)N[C@@H](CC(C)C)C(=O)N[C@@H](CC(=O)O)C(=O)N[C@H](C(=O)N1CCC[C@H]1C(=O)N[C@@H](CO)C(=O)N[C@H](C(=O)O)[C@@H](C)O)C(C)C -4.11%
C[C@]1(C(=O)NCCc2c[nH]c3ccccc23)C=C[C@@H](Cc2ccccc2)N1C(=O)c1ccccc1
CCC1(CC)C(=O)C2=C3C1[C@H](C(=O)OC)C=C(C(=O)OC)C[C@H]3[C@H]1C(=O)N(Cc3ccccc3)C(=O)[C@H]1[C@H]2C (stereo partly specified) 6.6%
COc1ccc2c3c1O[C@H]1C[C@@H](O)C=C[C@@]31CCN(C)C2
OCCNCc1cccc(OCc2ccccc2Cl)c1 -3.03%
CC1=NN(C(=O)c2ccc(Br)cc2)C(O)(c2ccccc2)C1 (stereo unspecified) 6.29%
Cc1ccc(-c2nn(CC(C)(C)C)c3ncnc(N)c23)cc1 -4.25%
COc1ccc(-c2c(C)cc3oc(=O)cc(-c4ccccc4)c3c2C)cc1OC 1.37% [at 119 µM]
